PubChem BioAssay (NCATS)
Records with an inconclusive call do not appear. Active and inactive are the calls of the source. Calls follow the shape of the dose curve; as a rule, active = well fitted curve in the direction sought with a large enough effect; inconclusive = small, poorly fitted or top-dose-only effect, or another doubt; inactive = no such curve, though single readings can be large; an effect the other way counts as inactive or inconclusive.

How the values were obtained:
[1] = Quantitative High-Throughput drug screen in 47 multiple myeloma cell lines against the NCATS MIPE library collection: FR4_PLB cell viability assay (AID 1918924; also: nearly all actives have a fitted effect of over 35% in size)
Method in brief: (§1)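 Primary qHTS used for cherry-picking: cells at 500/well, library compounds for 48 h (37C, 5% CO2), luminescent ATP assay.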

[2] = Quantitative High-Throughput drug screen in 47 multiple myeloma cell lines against the NCATS MIPE library collection: Delta47_JCRB cell viability assay (AID 1918925; also: nearly all actives have a fitted effect of over 45% in size)
Method in brief: (§2)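 qHTS of the MIPE 4.0 collection: 500 myeloma cells/well, 48 h drug exposure at 37C in 5% CO2, then CellTiter-Glo for 5 min at room temperature before luminescence reading.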

[3] = Quantitative High-Throughput drug screen in 47 multiple myeloma cell lines against the NCATS MIPE library collection: AMO1_DSMZ cell viability assay (AID 1918927; also: nearly all actives have a fitted effect of over 30% in size)
Method in brief: as §2

[4] = Quantitative High-Throughput drug screen in 47 multiple myeloma cell lines against the NCATS MIPE library collection: ARP1_JJKsccF8 cell viability assay (AID 1918928; also: nearly all actives have a fitted effect of over 40% in size)
Method in brief: (§3)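 Here, 48 h treatment with MIPE 4.0 agents at 37 °C preceded an ATP luminescence read. Plating density was 500 cells per well.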

[5] = Quantitative High-Throughput drug screen in 47 multiple myeloma cell lines against the NCATS MIPE library collection: ARD_JJKsccE7 cell viability assay (AID 1918929)
Method in brief: as §2

[6] = Quantitative High-Throughput drug screen in 47 multiple myeloma cell lines against the NCATS MIPE library collection: Karpas620_DSMZ cell viability assay (AID 1918959); also: nearly all actives have a fitted effect of over 30% in size
Method in brief: as §1

[7] = Quantitative High-Throughput drug screen in 47 multiple myeloma cell lines against the NCATS MIPE library collection: KMM1_JCRB cell viability assay (AID 1918960); also: nearly all actives have a fitted effect of over 30% in size
Method in brief: as §3

[8] = Quantitative High-Throughput drug screen in 47 multiple myeloma cell lines against the NCATS MIPE library collection: Karpas417_ECACC cell viability assay (AID 1918961); details: Karpas417 myeloma viability, CellTiter-Glo ATP luminescence, 48 h; viability (% of DMSO): at 45.8 µM (top of the series)
Method in brief: (§4)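 We plated 500 myeloma cells per well, pinned in MIPE 4.0 compounds, and incubated for 48 hours at 37C. ATP was then quantified with CellTiter-Glo, with DMSO and media-only wells defining 100% and 0%.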

[9] = Quantitative High-Throughput drug screen in 47 multiple myeloma cell lines against the NCATS MIPE library collection: KHM11_PLB cell viability assay (AID 1918962); also: nearly all actives have a fitted effect of over 35% in size
Method in brief: as §1

[10] = Quantitative High-Throughput drug screen in 47 multiple myeloma cell lines against the NCATS MIPE library collection: JIM3_ECACC cell viability assay (AID 1918963; also: nearly all actives have a fitted effect of over 35% in size)
Method in brief: as §1

[11] = Quantitative High-Throughput drug screen in 47 multiple myeloma cell lines against the NCATS MIPE library collection: JIM1_ECACC cell viability assay (AID 1918964)
Method in brief: as §2

[12] = Quantitative High-Throughput drug screen in 47 multiple myeloma cell lines against the NCATS MIPE library collection: INA6_PLB cell viability assay (AID 1918965; also: nearly all actives have a fitted effect of over 55% in size)
Method in brief: as §4

[13] = Quantitative High-Throughput drug screen in 47 multiple myeloma cell lines against the NCATS MIPE library collection: JJN3_DSMZ cell viability assay (AID 1918966; also: nearly all actives have a fitted effect of over 50% in size)
Method in brief: as §2

[14] = Quantitative High-Throughput drug screen in 47 multiple myeloma cell lines against the NCATS MIPE library collection: H1112_PLB cell viability assay (AID 1918967; also: nearly all actives have a fitted effect of over 30% in size)
Method in brief: as §2

[15] = Quantitative High-Throughput drug screen in 47 multiple myeloma cell lines against the NCATS MIPE library collection: KMS27_JCRB cell viability assay (AID 1918970); details: KMS27 myeloma cells, CellTiter-Glo ATP viability, 48 h; viability (% of DMSO): at 45.8 µM (top of the series); also: nearly all actives have a fitted effect of over 30% in size
Method in brief: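 CellTiter-Glo luminescence after 48 h drug exposure at 37 °C; 500 cells/well, 1536-well format, pin-tool compound addition; DMSO = 100%, media-only = 0% viability.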

[16] = Quantitative High-Throughput drug screen in 47 multiple myeloma cell lines against the NCATS MIPE library collection: KMS12BM_JCRB cell viability assay (AID 1918971); also: nearly all actives have a fitted effect of over 35% in size
Method in brief: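 Approved and investigational drugs from MIPE 4.0 were added by pin tool to 500 cells per well. After 48 hours at 37C, ATP-based CellTiter-Glo luminescence indicated remaining viability.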

[17] = Quantitative High-Throughput drug screen in 47 multiple myeloma cell lines against the NCATS MIPE library collection: KMS12PE_JCRB cell viability assay (AID 1918972); also: nearly all actives have a fitted effect of over 30% in size
Method in brief: as §4

[18] = Quantitative High-Throughput drug screen in 47 multiple myeloma cell lines against the NCATS MIPE library collection: Karpas25_ECACC cell viability assay (AID 1918968; also: nearly all actives have a fitted effect of over 35% in size)
Method in brief: as §2

[19] = Quantitative High-Throughput drug screen in 47 multiple myeloma cell lines against the NCATS MIPE library collection: EJM_DSMZ cell viability assay (AID 1918926; also: nearly all actives have a fitted effect of over 30% in size)
Method in brief: as §2

[20] = Quantitative High-Throughput drug screen in 47 multiple myeloma cell lines against the NCATS MIPE library collection: KMS20_JCRB cell viability assay (AID 1918973); also: nearly all actives have a fitted effect of over 45% in size
Method in brief: as §2

Measured: Potency
Potency is read from the fitted curve at half-maximal effect.

CC(NCCc1ccc(O)cc1)C(O)c1ccc(O)cc1 (stereo not given)
inactive: [1] | [2] | [3] | [4] | [5] | [6] | [8] | [9] | [10] | [11] | [12] | [13] | [14] | [15] | [16] | [17]
active: [7] 0.132 µM

COC(=O)[C@H](c1ccccc1Cl)N1CCc2sccc2C1
active: [3] 26.4 µM | [13] 20.9 µM
inactive: [1] | [2] | [4] | [10]

Cc1ccc2c(c1)C(=O)[C@]1(O)CCN(c3ccccc3)C1=N2
inactive: [1] | [2] | [6] | [7] | [9] | [11]
active: [13] 11.8 µM

CNC(=O)c1ccc2c(C(=Nc3cccc(CN(C)C)c3)c3ccccc3)c(O)[nH]c2c1
inactive: [1] | [4] | [16]
active: [2] 23.5 µM | [9] 1.32 µM | [12] 20.9 µM | [13] 2.64 µM | [14] 14.8 µM | [18] 13.2 µM | [15] 2.35 µM | [17] 18.7 µM

CN(C)c1ccccc1CN1CCCN(Cc2ccccc2N(C)C)C1c1ccncc1
active: [1] 18.7 µM | [2] 20.9 µM | [3] 16.6 µM | [5] 18.7 µM | [9] 3.32 µM | [12] 23.5 µM | [18] 16.6 µM | [16] 16.6 µM

CC(C)N(CCCNC(=O)Nc1ccc(C(C)(C)C)cc1)C[C@H]1O[C@@H](n2cc(Br)c3c(N)ncnc32)[C@H](O)[C@H]1O
inactive: [3] | [5] | [7] | [15] | [17]
active: [1] 23.5 µM | [2] 16.6 µM | [10] 29.6 µM | [12] 18.7 µM | [18] 14.8 µM

CCC=CC[C@H]1C(=O)CC[C@@H]1CC(=O)OC
inactive: [1] | [19] | [3] | [4] | [5] | [6] | [7] | [8] | [10] | [11] | [12] | [14] | [18] | [15] | [17] | [20]
active: [16] 2.35 µM

COc1ccc(-c2nc3ccc(C4=NNC(=O)CC4C)cc3[nH]2)cc1 (stereo not given)
inactive: [1] | [19] | [3] | [4] | [5] | [6] | [7] | [10] | [11] | [13] | [16] | [17]

CNC1CCC(N(Cc2cccc(-c3ccncc3)c2)C(=O)c2sc3ccccc3c2Cl)CC1 (stereo not given)
active: [1] 20.9 µM | [2] 7.43 µM | [3] 18.7 µM | [6] 16.6 µM | [7] 18.7 µM | [9] 8.33 µM | [10] 10.5 µM | [11] 14.8 µM | [12] 7.43 µM | [13] 18.7 µM | [14] 14.8 µM | [18] 9.35 µM | [15] 18.7 µM | [16] 18.7 µM | [17] 8.33 µM | [20] 5.26 µM

COC1CCC(C(=O)c2ccc3nc4c(cc3c2)CCCO4)CC1 (stereo not given)
active: [1] 26.4 µM | [2] 16.6 µM | [3] 18.7 µM | [4] 23.5 µM | [6] 16.6 µM | [9] 9.35 µM | [10] 14.8 µM | [12] 13.2 µM | [13] 20.9 µM | [18] 18.7 µM | [15] 18.7 µM | [16] 20.9 µM | [17] 14.8 µM

C[C@H]1[C@H](O)O[C@@H]2O[C@@]3(C)CC[C@@H]4[C@H](C)CC[C@@H]1[C@@]24OO3
active: [1] 6.62 µM | [2] 5.9 µM | [4] 1.66 µM | [5] 4.18 µM | [6] 5.26 µM | [8] 2.09 µM | [12] 1.66 µM | [14] 16.6 µM | [18] 1.66 µM | [15] 13.2 µM | [16] 1.66 µM | [20] 14.8 µM

CN1CCC(COc2cnc(-c3cccc(Cn4nc(-c5cccc(C#N)c5)ccc4=O)c3)nc2)CC1
inactive: [5] | [6] | [7] | [11]
active: [1] 26.4 µM | [2] 0.209 µM | [4] 20.9 µM | [9] 8.33 µM | [10] 0.372 µM | [12] 0.418 µM | [13] 0.0332 µM | [14] 0.118 µM | [18] 0.0743 µM

Cc1cnc(CNC(=O)c2c(=O)c3ccc(N4CCCN(C)CC4)nc3n3c2sc2ccccc23)cn1
active: [1] 12.9 µM | [2] 0.457 µM | [3] 0.512 µM | [4] 9.11 µM | [12] 2.57 µM | [16] 0.323 µM
inactive: [6] | [9] | [18] | [15]

CCC(=O)N1CCN(c2ccc(-n3c(=O)ccc4cnc5ccc(-c6cnc7ccccc7c6)cc5c43)cc2C(F)(F)F)CC1
active: [1] 0.0132 µM | [2] 0.0166 µM | [6] 0.0187 µM | [12] 0.0148 µM | [18] 0.0332 µM

O=C(O)C1=CO[C@@H](O[C@@H]2O[C@H](CO)[C@H](O)[C@H](O)[C@H]2O)[C@@H]2C(CO)=CC[C@H]12
inactive: [1] | [3] | [4] | [5] | [8] | [10] | [14] | [18] | [15] | [20]
active: [19] 5.9 µM | [17] 0.0743 µM

CCCCCCOC(=O)N=C(N)c1ccc(NCc2nc3cc(C(=O)N(CCC(=O)OCC)c4ccccn4)ccc3n2C)cc1
active: [1] 23.5 µM | [2] 16.6 µM | [5] 14.8 µM | [6] 7.43 µM | [7] 16.6 µM | [11] 8.33 µM | [12] 16.6 µM | [13] 18.7 µM | [15] 11.8 µM | [17] 18.7 µM

O=c1cc(-c2ccc(O)c(O)c2)oc2cc(O)cc(O)c12
active: [15] 6.62 µM
inactive: [1] | [19] | [3] | [4] | [5] | [6] | [7] | [10] | [16] | [17]

O=C(Nc1cccc(Cl)c1)Nc1ncc(CCNc2ncnc3ccsc23)s1
active: [1] 6.62 µM | [2] 7.43 µM | [3] 1.05 µM | [5] 4.69 µM | [6] 3.32 µM | [7] 5.9 µM | [9] 4.18 µM | [10] 13.2 µM | [12] 7.43 µM | [13] 5.26 µM | [14] 0.0833 µM | [18] 18.7 µM | [16] 6.62 µM | [17] 0.662 µM

O=C(Nc1ccccc1)Nc1ccc(-c2ccc(C(=O)[C@H]3CCC[C@H]3C(=O)O)cc2)cc1
active: [6] 13.2 µM | [7] 7.43 µM | [13] 3.72 µM | [15] 0.372 µM
inactive: [1] | [2] | [9] | [10] | [14] | [18]

O=C1CCCC(=O)C1C(=O)c1ccc(C(F)(F)F)cc1[N+](=O)[O-]
active: [5] 6.62 µM | [16] 0.166 µM
inactive: [1] | [19] | [3] | [4] | [6] | [8] | [9] | [10] | [12] | [13] | [14] | [18] | [15] | [17]

O=C(c1ccc(F)c(F)c1Nc1ccc(I)cc1F)N1CC(O)([C@H]2CCCCN2)C1
active: [1] 20.9 µM | [2] 20.9 µM | [3] 3.32 µM | [5] 10.5 µM | [6] 0.105 µM | [7] 11.8 µM | [9] 0.0372 µM | [10] 14.8 µM | [12] 10.5 µM | [14] 16.6 µM | [18] 16.6 µM | [15] 0.264 µM | [16] 23.5 µM | [17] 16.6 µM | [20] 0.372 µM

NC(=O)c1ccc(N(C(N)=O)c2c(F)cccc2F)nc1-c1ccc(F)cc1F
inactive: [1] | [4] | [6] | [7] | [11] | [15] | [17]
active: [2] 5.9 µM | [10] 11.8 µM | [12] 18.7 µM | [14] 5.26 µM | [18] 7.43 µM

CC(O)=C(C#N)C(=O)Nc1ccc(C(F)(F)F)cc1
inactive: [6] | [7]
active: [1] 16.6 µM | [2] 18.7 µM | [3] 6.62 µM | [10] 23.5 µM | [18] 26.4 µM | [16] 14.8 µM
